Reference: PubChem BioAssay (NCATS)
Unmarked numbers belong to inactive results. Inconclusive results are not listed. A call without a number means that no potency is given here. Calls of active or inactive are those of the source. Calls follow the shape of the dose curve; as a rule, active = well fitted curve in the direction sought with a large enough effect; inconclusive = small, poorly fitted or top-dose-only effect, or another doubt; inactive = no such curve, though single readings can be large; an effect the other way counts as inactive or inconclusive.

How the values were obtained:
[1] = Primary qHTS for inhibitors of nuclear receptor binding SET domain protein 2 (NSD2) in an isogenic RCH-ACV NSD2 p.E1099K mutant (9B) (AID 1645876); also: nearly all actives have a fitted effect of over 70% in size; also: potency is read from the fitted curve at half-maximal effect
[2] = Primary qHTS for inhibitors of nuclear receptor binding SET domain protein 2 (NSD2) in an RCH-ACV wild type WT cells (2C) (AID 1645877); also: nearly all actives have a fitted effect of over 70% in size; also: potency is read from the fitted curve at half-maximal effect
[3] = biological target: Metallo-beta-lactamase type 2 (Klebsiella pneumoniae) (UniProt C7C422); test: qHTS to identify inhibitors of the New Delhi Metallo-beta-lactamase (NDM): assay validation screen against the NCATS LOPAC Collection (AID 1794843);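 also: nitrocefin turnover by NDM-1 measured as 485 nm absorbance at plateau; series mostly up to about 38 µM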
Sequence of Metallo-beta-lactamase type 2 (Klebsiella pneumoniae) (C7C422 whole entry, looked up): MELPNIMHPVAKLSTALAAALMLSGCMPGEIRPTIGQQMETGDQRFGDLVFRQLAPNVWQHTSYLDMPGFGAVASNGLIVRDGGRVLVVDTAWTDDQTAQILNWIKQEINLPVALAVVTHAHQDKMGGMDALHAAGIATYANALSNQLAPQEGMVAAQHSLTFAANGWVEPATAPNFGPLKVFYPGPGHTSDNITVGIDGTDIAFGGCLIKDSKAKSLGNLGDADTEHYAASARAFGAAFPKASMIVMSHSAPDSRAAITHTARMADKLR
Outline: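 NDM-1 at 2 nM final in 50 mM HEPES pH 7.0, 1 uM ZnSO4, 0.01% Tween20, preincubated with LOPAC compounds pinned in DMSO; 50 uM nitrocefin (stock) added. Hydrolysis read as absorbance at 485 nm in the plateau phase.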

[4] = biological target: Glutathione peroxidase 1 (Homo sapiens) (UniProt P07203); test: Primary qHTS Assay for Inhibitors of Recombinant Selenoprotein Glutathione Peroxidase 1 (GPX1) (AID 1845191); also: nearly all actives have a fitted effect of over 65% in size
Sequence of Glutathione peroxidase 1 (Homo sapiens) (P07203 whole entry, looked up): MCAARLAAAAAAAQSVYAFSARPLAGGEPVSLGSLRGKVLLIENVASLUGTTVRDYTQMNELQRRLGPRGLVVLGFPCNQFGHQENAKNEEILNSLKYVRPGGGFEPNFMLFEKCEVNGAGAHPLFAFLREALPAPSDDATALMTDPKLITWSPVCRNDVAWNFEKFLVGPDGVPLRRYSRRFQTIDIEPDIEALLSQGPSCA
Outline: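 Recombinant GPX1 (10 nM final) was preincubated with compound for 30 min at room temperature, then reacted with 1 mM GSH, 0.5 mM CHP, 0.5 mM NADPH and 100 nM glutathione reductase; NADPH fluorescence (340/450 nm) was read at 0 and 15 min.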

[5] = biological target: Phospholipid hydroperoxide glutathione peroxidase GPX4 (Homo sapiens) (UniProt P36969); test: Primary qHTS Assay for Inhibitors of Recombinant Selenoprotein Glutathione Peroxidase 4 (GPX4) (AID 1845192); settings: outcome: dose series up to 50 µM unless noted; also: nearly all actives have a fitted effect of over 65% in size
Sequence of Phospholipid hydroperoxide glutathione peroxidase GPX4 (Homo sapiens) (P36969 whole entry, looked up): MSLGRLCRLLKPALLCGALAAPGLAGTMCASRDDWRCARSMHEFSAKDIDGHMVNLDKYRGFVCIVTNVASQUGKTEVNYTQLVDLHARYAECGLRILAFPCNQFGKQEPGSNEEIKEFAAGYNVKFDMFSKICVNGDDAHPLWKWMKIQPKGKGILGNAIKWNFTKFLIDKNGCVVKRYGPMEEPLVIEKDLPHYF
Outline: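 GR-coupled readout: 100 nM GR, 1 mM GSH, 0.5 mM NADPH; NADPH fluorescence (ex 340/em 450 nm) read at t=0 and after 15 min RT. GPX4 200 nM, preincubated 30 min with compound; substrate 0.5 mM CHP.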

[6] = NCATS anti-infectives library activity on HEK293 viability as a counter-qHTS vs the C. elegans viability qHTS (AID 1745854);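 also: HEK293 cells exposed to compounds for 24 hr before the viability read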
Outline: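 Cytotoxicity in human HEK293 cells is measured by ATP-dependent CellTiter-Glo luminescence following a 24 hr incubation with titrated library compounds at 37C. Top final concentration is 41.7 uM.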

[7] = biological target: Luciferin 4-monooxygenase (Photinus pyralis) (UniProt P08659); test: Primary firefly luciferase (FLuc) qHTS assay for identification of artifact compounds. (AID 1845220); also: series mostly up to about 54 µM; nearly all actives have a fitted effect of over 60% in size
Outline: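 Reaction readout was CCD-imaged luminescence, taken 5 min after adding 10 nM purified firefly enzyme to compound-treated wells holding 10 uM luciferin and ATP in pH 7.6 buffer.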

[8] = tested on: Nanoluciferase (engineered Oplophorus gracilirostris luciferase); test: Primary Nanoluciferase (NLuc) qHTS assay for identification of artifact compounds. (AID 1845222);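 also: NLuc secreted into diluted conditioned medium of S16 cells; series mostly up to about 54 µM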
Outline: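 Concentration-response data were obtained by luminescence after 5 min with Nano-Glo substrate at 1:100. The enzyme was diluted S16 NLuc-expressing cell medium, preincubated with compound for 15 min at RT. Curves were fitted with a 4-parameter Hill model.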

## NC(=O)N1c2ccccc2C=Cc2ccccc21
[1]
  Potency: inactive
[2]
  Potency: inactive
[3]
  Potency: inactive
[4]
  Potency: inactive
[5]
  outcome: inactive

## CC(=O)OC(C)C[N+](C)(C)C (stereo not drawn)
[1]
  Potency: inactive
[2]
  Potency: inactive
[3]
  Potency: inactive
[4]
  Potency: inactive
[5]
  outcome: inactive

## O=C1CC2(CCCC2)CC(=O)N1CCCCN1CCN(c2ncccn2)CC1
[1]
  Potency: inactive
[2]
  Potency: inactive
[3]
  Potency: inactive
[4]
  Potency: inactive
[5]
  outcome: inactive

## C[C@H](CS)C(=O)N1CCC[C@H]1C(=O)O
[1]
  Potency: inactive
[2]
  Potency: inactive
[6]
  outcome: inactive
[4]
  Potency: inactive
[5]
  outcome: inactive

## CCN(CC)CCNC(=O)c1ccc(NC(C)=O)cc1
[1]
  Potency: inactive
[2]
  Potency: inactive
[3]
  Potency: inactive
[4]
  Potency: inactive
[5]
  outcome: inactive

## NC/C=C/C(=O)O
[1]
  Potency: inactive
[2]
  Potency: inactive
[3]
  Potency: inactive
[4]
  Potency: inactive
[5]
  outcome: inactive

## CO[C@@]1(NC(=O)CSCC#N)C(=O)N2C(C(=O)O)=C(CSc3nnnn3C)CS[C@@H]21
[1]
  Potency: inactive
[2]
  Potency: inactive
[3]
  Potency: inactive
[5]
  outcome: inactive

## FC(F)(F)c1ccccc1-n1ccnc1
[1]
  Potency: inactive
[2]
  Potency: inactive
[3]
  Potency: inactive
[4]
  Potency: inactive
[5]
  outcome: inactive

## Cc1scc2c1N(C(=O)CN1CCN(C)CC1)c1ccccc1NC2=O
[1]
  Potency: inactive
[2]
  Potency: inactive
[3]
  Potency: inactive
[4]
  Potency: inactive
[5]
  outcome: inactive

## O=C(CCNNC(=O)c1ccncc1)NCc1ccccc1
[1]
  Potency: inactive
[2]
  Potency: inactive
[3]
  Potency: inactive
[4]
  Potency: inactive
[5]
  outcome: inactive

## Cc1ccc(S(=O)(=O)NC(=O)NN2CCCCCC2)cc1
[1]
  Potency: inactive
[2]
  Potency: inactive
[3]
  Potency: inactive
[5]
  outcome: inactive

## CN(C)CCN(Cc1cccs1)c1ccccn1
[1]
  Potency: inactive
[2]
  Potency: inactive
[3]
  Potency: inactive
[5]
  outcome: inactive

## CCCCCCCC/C=C\CCCCCCCC(=O)NCc1ccc(O)c(OC)c1
[1]
  Potency: 2.66 µM (active)
[2]
  Potency: 3.35 µM (active)
[3]
  Potency: inactive
[5]
  outcome: inactive

## CC(N=C(NC#N)Nc1ccncc1)C(C)(C)C (stereo not drawn)
[1]
  Potency: inactive
[2]
  Potency: inactive
[3]
  Potency: inactive
[5]
  outcome: inactive

## NS(=O)(=O)c1cc2c(cc1Cl)NC(C1CC3C=CC1C3)NS2(=O)=O (stereo not drawn)
[1]
  Potency: inactive
[2]
  Potency: inactive
[3]
  Potency: inactive
[5]
  outcome: inactive

## Nc1c2c(nc3ccccc13)CCCC2O (stereo not drawn)
[1]
  Potency: inactive
[2]
  Potency: inactive
[3]
  Potency: inactive
[5]
  outcome: inactive

## O=C(O)CN(CCOCCOCCN(CC(=O)O)CC(=O)O)CC(=O)O
[1]
  activity change, negative = viability loss: 5.34% [at 0.588 µM]
[2]
  activity change, negative = cell killing: -1.31% [at 0.588 µM]
[3]
  Potency: inactive
[4]
  Potency: inactive
[5]
  outcome: inactive

## C[C@]12CCC(=O)C=C1CC[C@@H]1[C@@H]2C(=O)C[C@@]2(C)[C@H]1CC[C@]2(O)C(=O)CO
[1]
  Potency: inactive
[2]
  Potency: inactive
[3]
  Potency: inactive
[4]
  Potency: inactive
[5]
  outcome: inactive

## NCCCNCCSP(=O)(O)O
[1]
  outcome: inactive [at 9.23 µM]
[2]
  activity change, negative = cell killing: 5.49% [at 9.23 µM]
[3]
  Potency: inactive
[4]
  Potency: inactive
[5]
  outcome: inactive

## CCCCNC(=O)NS(=O)(=O)c1ccc(C)cc1
[1]
  Potency: inactive
[2]
  Potency: inactive
[3]
  Potency: inactive
[5]
  outcome: inactive

## CCN1CCc2nc(N)oc2CC1
[1]
  Potency: inactive
[2]
  Potency: inactive
[4]
  Potency: inactive
[5]
  outcome: inactive

## NC(Cc1ccc(Cl)cc1)C(=O)O (stereo not drawn)
[1]
  outcome: inactive [at 0.588 µM]
[2]
  activity change, negative = cell killing: 2.13% [at 0.588 µM]
[3]
  Potency: inactive
[4]
  Potency: inactive
[5]
  outcome: inactive

## CCN(Cc1ccncc1)C(=O)C(CO)c1ccccc1 (stereo not drawn)
[1]
  Potency: inactive
[2]
  Potency: inactive
[3]
  Potency: inactive
[4]
  Potency: inactive
[5]
  outcome: inactive

## COc1ccc([C@@H]2Sc3ccccc3N(CCN(C)C)C(=O)[C@@H]2OC(C)=O)cc1
[1]
  Potency: inactive
[2]
  Potency: inactive
[3]
  Potency: inactive
[4]
  Potency: inactive
[5]
  outcome: inactive

## C[C@]12CC[C@@H]3c4ccc(O)cc4C[C@@H](CCCCCCCCCS(=O)CCCC(F)(F)C(F)(F)F)[C@H]3[C@@H]1CC[C@@H]2O (stereo partly drawn)
[1]
  Potency: inactive
[2]
  Potency: inactive
[3]
  Potency: inactive
[5]
  outcome: inactive

## CCO/C([O-])=N/c1c[n+](N2CCOCC2)no1
[1]
  Potency: inactive
[2]
  Potency: inactive
[3]
  Potency: inactive
[4]
  Potency: inactive
[5]
  outcome: inactive

## O=C(O)CCCCCCCC(=O)O
[1]
  Potency: inactive
[2]
  Potency: inactive
[3]
  Potency: inactive
[5]
  outcome: inactive

## CCCN(CCC)C(=O)C(CCC(=O)O)NC(=O)c1ccccc1 (stereo not drawn)
[1]
  Potency: inactive
[2]
  Potency: inactive
[3]
  Potency: inactive
[5]
  outcome: inactive

## CN(C)C/C=C(/c1ccc(Br)cc1)c1cccnc1
[1]
  Potency: inactive
[2]
  Potency: inactive
[3]
  Potency: inactive
[5]
  outcome: inactive

## CSc1ccc(C(=O)c2[nH]c(=O)[nH]c2C)cc1
[1]
  Potency: inactive
[2]
  Potency: inactive
[3]
  Potency: inactive
[4]
  Potency: inactive
[5]
  outcome: inactive

## CC(C)(Oc1ccc(CCNC(=O)c2ccc(Cl)cc2)cc1)C(=O)O
[1]
  Potency: inactive
[2]
  Potency: inactive
[3]
  Potency: inactive
[4]
  Potency: inactive
[5]
  outcome: inactive

## CCN(CC)CCNC(=O)c1cc(S(C)(=O)=O)ccc1OC
[1]
  Potency: inactive
[2]
  Potency: inactive
[3]
  Potency: inactive
[4]
  Potency: inactive
[5]
  outcome: inactive

## CCCCNc1ccc(C(=O)OCCN(C)C)cc1
[1]
  Potency: inactive
[2]
  Potency: inactive
[3]
  Potency: inactive
[4]
  Potency: inactive
[5]
  outcome: inactive

## CC(C)[N+](C)(CCOC(=O)C1c2ccccc2Oc2ccccc21)C(C)C
[1]
  Potency: inactive
[2]
  Potency: inactive
[3]
  Potency: inactive
[5]
  outcome: inactive

## COC(=O)[C@H]1[C@H]2C[C@@H]3c4[nH]c5cc(OC)ccc5c4CCN3C[C@H]2C[C@@H](OC(=O)c2cc(OC)c(OC)c(OC)c2)[C@@H]1OC
[1]
  Potency: inactive
[2]
  Potency: inactive
[3]
  Potency: inactive
[4]
  Potency: inactive
[5]
  outcome: inactive
[7]
  outcome: inactive
[8]
  outcome: inactive

## CC(=O)[C@@]1(O)CC[C@H]2[C@@H]3CCC4=CC(=O)CC[C@]4(C)[C@H]3CC[C@@]21C
[1]
  Potency: inactive
[2]
  Potency: inactive
[3]
  Potency: inactive
[4]
  Potency: inactive
[5]
  outcome: inactive
